Data from PubChem BioAssay (Tox21).
Results filed as inconclusive are left out. The source made the active and inactive calls. Unless noted, the call rests on the fitted dose curve; in most records, active means well fitted curve in the direction sought with a large enough effect in the repeat runs; inconclusive means weak or mixed curves; inactive means no such curve, though single readings can be large; an effect the other way counts as inactive or inconclusive.

How the values were obtained:
[1] = qHTS assay to test for compound auto fluorescence at 535 nm (green) in HepG2 cells (AID 720675); further: on the % scale 0 is the no-effect control and ±100 the full control effect
[2] = qHTS assay to test for compound auto fluorescence at 590 nm (red) in HEK293 cells (AID 720679); further: on the % scale 0 is the no-effect control and ±100 the full control effect
Method in brief: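 Using HEK293 cells at 2,000 per well, the screen added 23 nL of each compound after cell attachment and incubated overnight (37C, 5% CO2). The plate reader then captured red-label fluorescence, Ex/Em 540/590nm.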

[3] = qHTS assay to test for compound auto fluorescence at 535 nm (green) in HEK293 cell free culture (AID 720682); further: on the % scale 0 is the no-effect control and ±100 the full control effect
Method in brief: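 Intrinsic compound fluorescence is measured in culture medium containing 10% FBS, with excitation at 485 nm and detection at 535 nm, referenced to fluorescein.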

[4] = qHTS assay to identify small molecule agonists of the RXR signaling pathway - cell viability counter screen (AID 1159529); further: nearly all actives have a fitted effect of over 50% in size; further: potency means the concentration at half of the fitted maximal effect
Method in brief: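 Tox21 10K compounds were tested for cytotoxicity against GeneBLAzer RXR-alpha HEK 293T cells grown in 2% charcoal-stripped FBS. Exposure lasted 16 hr at 37 C, 5% CO2; viability read by CellTiter-Glo luminescence.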

[5] = qHTS assay to identify small molecule antagonists of the estrogen related receptor signaling pathway with the pleiotropic PPARgamma coactivator (PGC) from Tox21 10K library - cell viability counter screen (AID 1224840; active means well fitted cell-killing curve with a large enough effect in the repeat runs, not every such curve was filed as active; further: nearly all actives have a fitted effect of over 40% in size; further: potency means the concentration at half of the fitted maximal effect)
Method in brief: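 Seeded PGC/ERR cells (2,000/well, 6 h, 37 C/5% CO2) get compound by pin tool; 17.5 h incubation at 37 C; CellTiter-Fluor added, 30 min, fluorescence measured.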

[6] = qHTS assay to identify small molecule agonists of H2AX - cell viability counter screen (AID 1224847; calls by dose curve; further: nearly all actives have a fitted effect of over 30% in size; further: potency means the concentration at half of the fitted maximal effect)
Method in brief: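 Viability of CHO-K1 (wild type) cells after 3 hr compound exposure was measured by CellTiter-Glo luminescence.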

[7] = qHTS assay to identify small molecule agonists of the androgen receptor (AR) signaling pathway in the presence of an antagonist - cell viability counter screen (AID 1259379); further: nearly all actives have a fitted effect of over 25% in size; further: potency means the concentration at half of the fitted maximal effect
Method in brief: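 MDA-kb2 viability measured by CellTiter-Fluor fluorescence in the same wells as the luciferase signal; nilutamide 3.0uM final; 15-point compound titration; 16 hr at 37C.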

[8] = qHTS assay to identify small molecule agonists of the estrogen receptor beta (ER-beta) signaling pathway - cell viability counter screen (AID 1259380); further: nearly all actives have a fitted effect of over 30% in size; further: potency means the concentration at half of the fitted maximal effect
Method in brief: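 Measured: luminescence from CellTiter-Glo after 30 min at room temperature, added to wells already read for the LiveBLAzer FRET reporter (2 hr substrate); ER-beta-UAS-bla HEK293T cells had 16 hr compound treatment at 37C, 5% CO2.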

[9] = qHTS assay to identify small molecule antagonists of the estrogen receptor beta (ER-beta) signaling pathway - cell viability counter screen (AID 1259382); further: nearly all actives have a fitted effect of over 55% in size; further: potency means the concentration at half of the fitted maximal effect
Method in brief: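 Readout: luminescence, CellTiter-Glo, same wells as bla assay. System: ER-beta-UAS-bla GripTite HEK293T, 2% charcoal-stripped FBS. Exposure: compounds plus 1nM 17-beta-estradiol, 16 hr, 37C.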

[10] = target: Thyrotropin receptor (Homo sapiens) (UniProt P16473); assay: qHTS assay to identify small molecule antagonists of the thyroid stimulating hormone receptor (TSHR) signaling pathway (AID 1259385; calls by dose curve; further: nearly all actives have a fitted effect of over 20% in size; further: potency means the concentration at half of the fitted maximal effect)
Method in brief: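 TSHR-HEK293 cells (800/well) plated 18 h, then compounds with Ro20-1724 and TSH at 1.5 ng/mL final, 30 min at room temperature. cAMP quantified by HTRF (cAMP-d2/anti-cAMP-cryptate, 1 h); 15 concentrations in triplicate.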

[11] = qHTS assay to identify small molecule antagonists of the progesterone receptor (PR) signaling pathway - cell viability counter screen (AID 1346798); further: nearly all actives have a fitted effect of over 50% in size; further: potency means the concentration at half of the fitted maximal effect
Method in brief: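 Viability was determined by ATP-based luminescence (CellTiter-Glo) in PR-UAS-bla HEK293T cells cultured in 2% charcoal-stripped serum and incubated 16 hr with compounds under R5020 stimulation.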

[12] = target: Thyrotropin-releasing hormone receptor (Homo sapiens) (UniProt P34981); assay: qHTS assay to identify small molecule agonists of the thyrotropin-releasing hormone receptor (TRHR) signaling pathway (AID 1346891; calls by dose curve;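 further: HEK293 cells expressing TRHR with calcium dye readout; series mostly up to about 58 µM; on the % scale 0 is the no-effect control and ±100 the full control effect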)
Method in brief: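 Kinetic fluorescence (3 min, 1 s intervals) reported intracellular calcium after compound transfer onto TRHR-Hek293 cells pre-loaded with dye for 2 h at 37 °C.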

[13] = Caspase-3/7 induction in CHO-K1 cells by small molecules, qHTS cell viability counter screen (AID 1346979); further: potency means the concentration at half of the fitted maximal effect; nearly all actives have a fitted effect of over 35% in size
Method in brief: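 Seeding: 1,500 CHO-K1 cells/well. Rest: 5hr, 37C. Treatment: compounds in DMSO, 16hr. Read: CellTiter-Fluor, 1hr, fluorescence.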

[14] = target: Cytochrome P450 2D6 (Homo sapiens) (UniProt P10635); assay: Cytochrome P450 Family 2 Subfamily D Member 6 (CYP2D6) small molecule antagonists: luciferase reporter qHTS assay (AID 1671196); further: nearly all actives have a fitted effect of over 50% in size; further: potency means the concentration at half of the fitted maximal effect
Method in brief: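 Chemicals tested for interference with CYP2D6 activity; proluciferin substrate, NADPH regeneration, 1 h at room temperature, luminescent detection.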

[15] = target: Nuclear receptor subfamily 1 group I member 3 (Homo sapiens) (UniProt Q14994); assay: qHTS assay to identify small molecule agonists of the constitutive androstane receptor (CAR) signaling pathway (AID 1224839); further: nearly all actives have a fitted effect of over 15% in size; further: potency means the concentration at half of the fitted maximal effect
Method in brief: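 Stable hCAR/CYP2B6-2.2kb HepG2 line in DMEM with 10% FBS; compounds (15 concentrations) and 0.75 uM PK11195 final, 24 h at 37 C/5% CO2, then ONE-Glo luminescence after 30 min.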

[16] = qHTS assay to identify small molecule agonists of the hypoxia (HIF-1) signaling pathway - cell viability counter screen (AID 1224844; calls by dose curve; further: nearly all actives have a fitted effect of over 50% in size; further: potency means the concentration at half of the fitted maximal effect)
Method in brief: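 HRE-bla ME-180; 0.5% dFBS; cpd 17 h, 37C, 5% CO2; CellTiter-Glo lum., 30 min RT, post-FRET read, same wells.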

[17] = A CellTox Green Cytotoxicity Assay to monitor cytotoxicity in HEK293 cells - 24 hour (AID 1224875); further: series mostly up to about 77 µM; on the % scale 0 is the no-effect control and ±100 the full control effect; nearly all actives have a fitted effect of over 45% in size
Method in brief: (§1)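 Tox21 screen in HEK293: membrane-impermeant cyanine dye fluoresces on binding dead-cell DNA; compound pinned 5 h post-seeding, plates held at 37 C, signal read repeatedly through 40 h.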

[18] = A CellTox Green Cytotoxicity Assay to monitor cytotoxicity in HEK293 cells - 32 hour (AID 1224881); further: nearly all actives have a fitted effect of over 40% in size; further: potency means the concentration at half of the fitted maximal effect
Method in brief: as §1

[19] = qHTS RealTime-Glo MT Cell Viability Assay in HEK293 cells - 16 hour (AID 1224872); further: nearly all actives have a fitted effect of over 50% in size; further: potency means the concentration at half of the fitted maximal effect
Method in brief: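 Reads taken at 0, 8, 16, 24, 32 and 40 h from the same wells. HEK293 cells (600/well) carried RealTime-Glo reagents from seeding, with compound added after a 5 h settle at 37 C.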

[20] = qHTS RealTime-Glo MT Cell Viability Assay in HepG2 cells - 8 hour (AID 1224873); further: on the % scale 0 is the no-effect control and ±100 the full control effect; nearly all actives have a fitted effect of over 55% in size
Method in brief: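 HepG2 cells (600/well) mixed with RealTime-Glo MT reagent, settled 5 h at 37 C/5% CO2 before compound addition. Nonlytic NanoLuc luminescence from viable-cell prosubstrate reduction read repeatedly during 40 h treatment at 37 C.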

Thyrotropin receptor (Homo sapiens), sequence (P16473 whole entry, looked up): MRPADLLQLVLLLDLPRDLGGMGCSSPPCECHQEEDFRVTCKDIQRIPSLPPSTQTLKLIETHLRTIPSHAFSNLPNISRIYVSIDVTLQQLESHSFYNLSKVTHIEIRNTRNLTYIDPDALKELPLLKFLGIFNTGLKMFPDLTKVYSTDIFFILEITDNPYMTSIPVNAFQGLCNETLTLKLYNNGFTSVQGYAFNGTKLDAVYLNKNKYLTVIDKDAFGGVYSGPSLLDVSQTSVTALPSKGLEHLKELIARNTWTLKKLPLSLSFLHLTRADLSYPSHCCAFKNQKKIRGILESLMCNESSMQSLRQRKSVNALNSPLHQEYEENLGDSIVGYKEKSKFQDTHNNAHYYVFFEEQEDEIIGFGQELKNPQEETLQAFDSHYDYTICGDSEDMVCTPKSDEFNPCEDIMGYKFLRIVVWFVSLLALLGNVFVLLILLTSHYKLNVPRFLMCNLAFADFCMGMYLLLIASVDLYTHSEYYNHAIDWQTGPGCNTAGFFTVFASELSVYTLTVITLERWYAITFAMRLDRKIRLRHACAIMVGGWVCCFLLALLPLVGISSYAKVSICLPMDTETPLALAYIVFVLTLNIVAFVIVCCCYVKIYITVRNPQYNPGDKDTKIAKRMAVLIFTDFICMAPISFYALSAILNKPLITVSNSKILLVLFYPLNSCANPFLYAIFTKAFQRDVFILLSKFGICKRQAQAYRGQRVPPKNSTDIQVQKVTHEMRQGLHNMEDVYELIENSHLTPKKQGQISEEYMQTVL
Nuclear receptor subfamily 1 group I member 3 (Homo sapiens), sequence (Q14994 whole entry, looked up): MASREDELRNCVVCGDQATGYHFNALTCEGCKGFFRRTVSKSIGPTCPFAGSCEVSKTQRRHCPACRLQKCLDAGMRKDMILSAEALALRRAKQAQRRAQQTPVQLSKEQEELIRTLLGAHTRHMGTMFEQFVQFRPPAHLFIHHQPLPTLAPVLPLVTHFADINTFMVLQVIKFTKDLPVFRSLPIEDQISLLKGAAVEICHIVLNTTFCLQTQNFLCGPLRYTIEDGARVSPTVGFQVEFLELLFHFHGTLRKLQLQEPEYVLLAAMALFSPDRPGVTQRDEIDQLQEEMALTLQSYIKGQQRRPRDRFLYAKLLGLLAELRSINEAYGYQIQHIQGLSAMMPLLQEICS
Thyrotropin-releasing hormone receptor (Homo sapiens), sequence (P34981 whole entry, looked up): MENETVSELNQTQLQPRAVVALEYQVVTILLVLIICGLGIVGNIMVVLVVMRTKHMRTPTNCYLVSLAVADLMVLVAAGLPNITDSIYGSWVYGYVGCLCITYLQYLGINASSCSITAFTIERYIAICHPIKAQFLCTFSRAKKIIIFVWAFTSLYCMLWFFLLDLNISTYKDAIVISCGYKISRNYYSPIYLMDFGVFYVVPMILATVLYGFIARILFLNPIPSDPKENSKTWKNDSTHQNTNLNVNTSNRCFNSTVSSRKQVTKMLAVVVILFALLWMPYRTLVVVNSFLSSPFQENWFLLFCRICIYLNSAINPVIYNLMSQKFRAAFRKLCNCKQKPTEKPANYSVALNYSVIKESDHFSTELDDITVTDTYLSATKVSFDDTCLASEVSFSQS
Cytochrome P450 2D6 (Homo sapiens), sequence (P10635 whole entry, looked up): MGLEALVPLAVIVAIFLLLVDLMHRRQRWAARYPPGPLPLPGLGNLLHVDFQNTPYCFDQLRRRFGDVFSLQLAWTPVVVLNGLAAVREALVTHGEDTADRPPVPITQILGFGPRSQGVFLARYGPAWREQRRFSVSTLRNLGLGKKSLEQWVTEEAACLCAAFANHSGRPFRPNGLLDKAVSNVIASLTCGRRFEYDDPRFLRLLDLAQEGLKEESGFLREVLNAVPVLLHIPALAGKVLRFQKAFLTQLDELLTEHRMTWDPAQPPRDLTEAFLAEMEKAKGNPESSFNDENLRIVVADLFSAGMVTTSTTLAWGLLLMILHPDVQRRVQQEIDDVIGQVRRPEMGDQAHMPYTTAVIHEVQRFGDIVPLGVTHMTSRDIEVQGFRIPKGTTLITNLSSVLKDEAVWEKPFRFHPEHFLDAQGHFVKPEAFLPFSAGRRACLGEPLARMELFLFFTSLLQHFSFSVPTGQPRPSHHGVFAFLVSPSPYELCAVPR

CO/C=C(/C(=O)OC)c1ccccc1Oc1cc(Oc2ccccc2C#N)ncn1
inactive: Potency [1] | outcome [2] | Potency [3] | outcome [12]
active: Potency [4] 41.5 µM | Potency [5] 36.7 µM | Potency [6] 0.678 µM | Potency [7] 23.1 µM | Potency [8] 51.8 µM | Potency [9] 54 µM | Potency [10] 61.1 µM | Potency [11] 51.8 µM | Potency [13] 1.05 µM | Potency [14] 43.1 µM

COc1ccc(C(c2ccc(OC)cc2)C(Cl)(Cl)Cl)cc1
active: Potency [15] 2.42 µM | Potency [6] 50.2 µM | Potency [13] 60.8 µM | Potency [14] 44.5 µM
inactive: Potency [1] | outcome [2] | Potency [3] | Potency [5] | Potency [16] | Potency [17] | Potency [18] | Potency [9] | outcome [12]

Oc1c(I)cc(I)cc1I
inactive: Potency [5] | Potency [19] | Potency [20] | Potency [17] | Potency [18] | Potency [7] | Potency [10] | Potency [11]
active: Potency [16] 38.9 µM

O=C(c1ccccc1)C(Cl)Cl
active: Potency [19] 34.7 µM | Potency [18] 34.7 µM | Potency [13] 27.3 µM
inactive: Potency [4] | Potency [8] | Potency [9] | Potency [11] | outcome [12]

Cc1ccc2nc3sc(=O)sc3nc2c1
inactive: activity change, negative = cytotoxicity [4] -5.08% [at 15.8 µM] | activation [15] 7.43% [at 19 µM] | viability change, negative = cytotoxic [5] -9.2% [at 19 µM] | activity change, negative = cytotoxicity [6] 0.633% [at 31.6 µM] | activity change, negative = cytotoxicity [19] 3.61% [at 15.8 µM] | viability change, negative = cytotoxic [20] 3.11% [at 15.8 µM] | activity change [17] -5.16% [at 15.8 µM, stronger effect = higher value] | cytotoxicity increase [18] -11.5% [at 15.8 µM] | activity change, negative = cytotoxicity [7] -12.9% [at 19 µM] | activity change, negative = cytotoxicity [9] -3.52% [at 19 µM] | activity change, negative = inhibition [10] 2.89% [at 19 µM] | activity change, negative = cytotoxicity [11] -19.3% [at 18.9 µM] | activation [12] -0.107% [at 11.8 µM] | activity change, negative = inhibition [14] 1.42% [at 23.6 µM]
active: Potency [16] 7.37 µM | Potency [13] 5.8 µM

CC(c1ccccc1)(c1ccc(O)cc1)c1ccc(O)cc1
active: Potency [16] 54.9 µM | Potency [8] 54.5 µM | Potency [9] 61.1 µM | Potency [13] 68.6 µM
inactive: Potency [20] | Potency [10] | outcome [12]

c1ccc2c(c1)Sc1ccccc1N2CC1CN2CCC1CC2 (centres undefined)
active: Potency [4] 19 µM | Potency [8] 23.7 µM | Potency [9] 21.1 µM | Potency [11] 21.1 µM | Potency [13] 29.8 µM
inactive: Potency [1] | outcome [2] | Potency [3] | Potency [15]

COc1cc(OC)c(OC)cc1C=O
inactive: Potency [1] | outcome [2] | Potency [3] | Potency [4] | Potency [15] | Potency [5] | Potency [6] | Potency [20] | Potency [17] | Potency [18] | Potency [7] | outcome [12]
active: Potency [14] 19.4 µM
